OPRM1-OPRD1 inv – inverse agonist of human OPRM1-OPRD1 heterodimerization; cell-based MOR-DOR heterodimer luminescence, inverse agonism; AID 504357; inhibition, % at 9.3 µM; 340,000 tested, 0.21% active; in the data active means inhibition above about 22%, passing the limit was not always enough;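 further: 0% = cells with DMSO and 100% = wells without cells with DMSO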
Target sequence (P35372 whole entry, looked up): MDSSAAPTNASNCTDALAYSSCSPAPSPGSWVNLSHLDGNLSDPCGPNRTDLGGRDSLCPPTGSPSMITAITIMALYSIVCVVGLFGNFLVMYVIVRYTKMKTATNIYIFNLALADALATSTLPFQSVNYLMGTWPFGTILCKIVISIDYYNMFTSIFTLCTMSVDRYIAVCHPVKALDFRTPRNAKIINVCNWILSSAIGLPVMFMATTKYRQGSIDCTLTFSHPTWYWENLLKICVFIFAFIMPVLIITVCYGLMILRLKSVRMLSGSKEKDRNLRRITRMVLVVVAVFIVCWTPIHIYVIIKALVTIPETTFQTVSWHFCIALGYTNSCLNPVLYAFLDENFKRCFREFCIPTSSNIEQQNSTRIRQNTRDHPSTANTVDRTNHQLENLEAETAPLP
Target sequence (P41143 whole entry, looked up): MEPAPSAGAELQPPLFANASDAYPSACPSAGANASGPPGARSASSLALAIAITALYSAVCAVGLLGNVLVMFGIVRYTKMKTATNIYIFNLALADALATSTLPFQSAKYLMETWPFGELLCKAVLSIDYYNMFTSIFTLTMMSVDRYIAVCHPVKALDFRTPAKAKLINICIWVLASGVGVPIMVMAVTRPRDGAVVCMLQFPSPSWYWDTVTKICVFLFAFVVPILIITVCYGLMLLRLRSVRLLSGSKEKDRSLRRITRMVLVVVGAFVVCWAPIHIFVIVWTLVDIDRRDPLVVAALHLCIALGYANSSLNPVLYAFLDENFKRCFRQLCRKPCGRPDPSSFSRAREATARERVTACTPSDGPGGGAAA
HTR5A inv ag – HTR5A inverse agonism, opioid heterodimer counter-screen; 340,000 tested, 0.083% active; P47898; inhibition, % at 9.3 µM; HTR5A cell line, luminescence; in the data active means inhibition mostly above about 23%, no sharp cut-off; inactive means mostly below about 18%;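 further: 0% = cells with DMSO and 100% = no-cell wells with DMSO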
MOR-DOR ag – agonists of human mu-delta opioid receptor heterodimerization. P35372+P41143. cells, OPRM1-OPRD1 heterodimerization, luminescence. activation, % at 9.3 µM. 340,000 tested, 0.3% active. AID 504326; in the data active means activation above about 18%;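 further: 0% = vehicle-treated cells and 100% = reference agonist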
HTR5A ag ctr – activates human HTR5A in OPRM1-OPRD1 agonist counter-screen; activation, % at 9.3 µM; HTR5A agonist assay, luminescence, cell-based; 340,000 tested, 0.61% active; in the data active means activation mostly above about 9.5%, no sharp cut-off; inactive means mostly below about 7.6%;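 further: 0% = cells with vehicle only and 100% = reference agonist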
* = called active by the depositor. Hits are enriched below; roughly 1.1% of the tested compounds scored in any of these assays.

How did CCc1ccc(N2CC(C(=O)OCC(=O)NNC(=O)c3ccccc3)CC2=O)cc1 (stereo not given) do in these assays?
OPRM1-OPRD1 inv: 4.0; HTR5A inv ag: 7.3; MOR-DOR ag: -0.6; HTR5A ag ctr: -2.4

How did C[C@H](CO)N1C[C@H](C)[C@@H](CN(C)S(=O)(=O)c2cccs2)Oc2c(NC(=O)C3CC3)cccc2C1=O do in these assays?
OPRM1-OPRD1 inv: 9.6; HTR5A inv ag: -27.5; MOR-DOR ag: -1.7; HTR5A ag ctr: 9.4

Results for O=C1C2C3CCC(C3)C2C(=O)N1c1ccc(OS(=O)(=O)c2ccccc2)cc1 (stereo not given) ?
OPRM1-OPRD1 inv: -12.8; HTR5A inv ag: -2.1; MOR-DOR ag: 2.6; HTR5A ag ctr: 12.7*

Results for Cc1ccc(S(=O)(=O)Nc2cccc3ncccc23)s1 ?
OPRM1-OPRD1 inv: 43.7*; HTR5A inv ag: 27.0; MOR-DOR ag: -7.5; HTR5A ag ctr: -6.5

What do the screens show for `CCOc1ccccc1NC(=O)COC(=O)c1c[nH]c2ccccc12`?
OPRM1-OPRD1 inv: 0.8; HTR5A inv ag: 4.1; MOR-DOR ag: -0.2; HTR5A ag ctr: -1.5

Results for CCN1C(=O)/C(=C/C=C2/Sc3ccc4ccccc4c3N2CCO)SC1=S ?
OPRM1-OPRD1 inv: 0.4; HTR5A inv ag: -7.0; MOR-DOR ag: -0.1; HTR5A ag ctr: 3.8

How did CCOC(=O)/C(=C/c1ccc(OC(F)F)cc1)C1=Nn2c(nnc2-c2ccc(Cl)cc2)SC1 do in these assays?
OPRM1-OPRD1 inv: -27.4; HTR5A inv ag: -34.4; MOR-DOR ag: 5.3; HTR5A ag ctr: 8.4*

Results for CCOC(=O)c1ccccc1NC(=O)Cc1ccc(S(=O)(=O)N2CCCC2)s1 ?
OPRM1-OPRD1 inv: 11.0; HTR5A inv ag: -2.1; MOR-DOR ag: -2.1; HTR5A ag ctr: 0.5

What do the screens show for `COc1ccc(-n2cc(-c3ccccc3)c3c(NN4CCOCC4)ncnc32)cc1`?
OPRM1-OPRD1 inv: -1.2; HTR5A inv ag: -2.5; MOR-DOR ag: 0.2; HTR5A ag ctr: -0.5

How did Nc1nc(=O)n(C2CCCCO2)cc1Br (stereo not given) do in these assays?
OPRM1-OPRD1 inv: 7.8; HTR5A inv ag: -8.4; MOR-DOR ag: -1.6; HTR5A ag ctr: 2.2

What do the screens show for `CN(C)c1ccc(NC(=O)CCN2CCN(c3ccccn3)CC2)cc1`?
OPRM1-OPRD1 inv: 12.2; HTR5A inv ag: 22.6; MOR-DOR ag: -2.1; HTR5A ag ctr: -5.8

What do the screens show for `Cc1noc(C)c1CSCC(=O)Nc1nc2c(F)cc(F)cc2s1`?
OPRM1-OPRD1 inv: 6.3; HTR5A inv ag: 0.5; MOR-DOR ag: -1.5; HTR5A ag ctr: -0.2

How did O=C(CCC(=O)OCC(=O)c1ccc(Br)cc1)NC1CCCCC1 do in these assays?
OPRM1-OPRD1 inv: 16.6; HTR5A inv ag: -10.9; MOR-DOR ag: -3.1; HTR5A ag ctr: 2.1

Results for CSCCC(NS(=O)(=O)c1ccc(C)cc1)C(=O)N1CCN(C(C)=O)CC1 (stereo not given) ?
OPRM1-OPRD1 inv: 11.2; HTR5A inv ag: -6.2; MOR-DOR ag: -2.3; HTR5A ag ctr: 1.2

Results for Cc1sc2ncnc(NCC(c3ccccc3)N(C)C)c2c1C (stereo not given) ?
OPRM1-OPRD1 inv: -40.7; HTR5A inv ag: -11.0; MOR-DOR ag: 6.3; HTR5A ag ctr: 3.9

Results for CC1CCN(C(=O)COC(=O)c2cc([N+](=O)[O-])ccc2N2CCOCC2)CC1 ?
OPRM1-OPRD1 inv: 2.2; HTR5A inv ag: -32.9; MOR-DOR ag: -0.4; HTR5A ag ctr: 12.1*

How did COC(=O)c1ccc(COC(=O)CCNS(=O)(=O)c2ccc(C)c(C)c2)cc1 do in these assays?
OPRM1-OPRD1 inv: -6.2; HTR5A inv ag: 9.7; MOR-DOR ag: 1.0; HTR5A ag ctr: -3.5

What do the screens show for `Fc1ccc(Br)cc1C1C=C(c2ccc(Br)s2)Nc2ncnn21` (stereo not given)?
OPRM1-OPRD1 inv: 1.4; HTR5A inv ag: 0.8; MOR-DOR ag: -0.2; HTR5A ag ctr: 17.2*

Results for C/C(=C\c1ccccc1)C(=O)Nc1ccc(Cl)cn1 ?
OPRM1-OPRD1 inv: -7.5; HTR5A inv ag: -6.6; MOR-DOR ag: 1.5; HTR5A ag ctr: 1.8

Results for COc1cccc(C=NNC(=O)c2ccncc2)c1O ?
OPRM1-OPRD1 inv: 2.6; HTR5A inv ag: -30.2; MOR-DOR ag: -0.5; HTR5A ag ctr: 8.5*

What do the screens show for `COc1ccccc1-c1sc2cc3c(cc2c1C#Cc1cncn1C)OCO3`?
OPRM1-OPRD1 inv: 7.8; HTR5A inv ag: -0.8; MOR-DOR ag: -1.3; HTR5A ag ctr: 0.3

Results for COc1ccc(CNS(=O)(=O)c2ccc(F)c(C(=O)Nc3ccccc3OC)c2)cc1 ?
OPRM1-OPRD1 inv: -14.8; HTR5A inv ag: -23.3; MOR-DOR ag: 2.8; HTR5A ag ctr: 9.5*

What do the screens show for `CSc1cccc(N=C2C(=O)Nc3ccccc32)c1`?
OPRM1-OPRD1 inv: 51.9*; HTR5A inv ag: 15.8; MOR-DOR ag: -10.8; HTR5A ag ctr: -4.3

How did CCOC(=O)c1c(C)[nH]c(O)c1C=Nc1ccc(C(F)(F)F)cc1 do in these assays?
OPRM1-OPRD1 inv: -65.4; HTR5A inv ag: -50.4; MOR-DOR ag: 12.5; HTR5A ag ctr: -1.9

What do the screens show for `CC(=O)OCCNc1cc(Sc2nc3ccccc3[nH]2)c2nonc2c1[N+](=O)[O-]`?
OPRM1-OPRD1 inv: 35.1*; HTR5A inv ag: -0.8; MOR-DOR ag: -6.3; HTR5A ag ctr: -6.3

What do the screens show for `COc1ccc(CN(CCC(c2ccccc2)c2ccc(OC(C)C)cc2)C(=O)CCl)cc1OC` (stereo not given)?
OPRM1-OPRD1 inv: -454.3; HTR5A inv ag: -61.8; MOR-DOR ag: 82.1*; HTR5A ag ctr: 52.1*

What do the screens show for `COc1ccc2[nH]cc(CCNC(=O)c3ccc4ccccc4n3)c2c1`?
OPRM1-OPRD1 inv: 3.9; HTR5A inv ag: -51.8; MOR-DOR ag: -0.8; HTR5A ag ctr: 13.7*

Results for OC(CN1CCN(c2cccc(Cl)c2)CC1)c1ccccc1 (stereo not given) ?
OPRM1-OPRD1 inv: -30.0; HTR5A inv ag: -48.7; MOR-DOR ag: 5.2; HTR5A ag ctr: 12.5*

What do the screens show for `COc1cccc(NC(=O)c2cc(-c3ccccn3)nc3ccccc23)c1`?
OPRM1-OPRD1 inv: -0.5; HTR5A inv ag: -23.9; MOR-DOR ag: 0.1; HTR5A ag ctr: 2.6

Results for COc1ccc(Nc2nc(OC)nc(OC)n2)cc1 ?
OPRM1-OPRD1 inv: 17.6; HTR5A inv ag: 11.6; MOR-DOR ag: -3.8; HTR5A ag ctr: -3.1

How did c1ccc(Nc2nc(N3CCCC3)nc(N3CCCC3)n2)cc1 do in these assays?
OPRM1-OPRD1 inv: -8.5; HTR5A inv ag: 19.8; MOR-DOR ag: 1.6; HTR5A ag ctr: 13.1*

How did O=C1c2cccc3cccc(c23)C(=O)C1(O)O do in these assays?
OPRM1-OPRD1 inv: 46.3*; HTR5A inv ag: 14.6; MOR-DOR ag: -9.1; HTR5A ag ctr: -3.6

Results for COc1cc(NC(=O)c2cccc3c2C(=O)N(C2CCCCC2)C3)cc(OC)c1OC ?
OPRM1-OPRD1 inv: 6.0; HTR5A inv ag: -16.6; MOR-DOR ag: -1.2; HTR5A ag ctr: 11.0*

What do the screens show for `O=C(Nc1ccncc1)C1CCN(S(=O)(=O)c2ccc(Cl)c(C(F)(F)F)c2)CC1`?
OPRM1-OPRD1 inv: 2.5; HTR5A inv ag: -0.4; MOR-DOR ag: -0.6; HTR5A ag ctr: 0.1

Results for CCOP(=O)(OCC)c1ccc2ccc3ccccc3c(=O)c2c1 ?
OPRM1-OPRD1 inv: -4.8; HTR5A inv ag: -34.8; MOR-DOR ag: 0.8; HTR5A ag ctr: 1.1

Results for CCCCn1c(N)c(N(C)C(=O)c2cn(-c3ccccc3)nc2-c2ccccc2)c(=O)[nH]c1=O ?
OPRM1-OPRD1 inv: 10.0; HTR5A inv ag: 0.3; MOR-DOR ag: -2.5; HTR5A ag ctr: -0.1

Source: PubChem BioAssay
